The results in this text go back to ChEMBL document CHEMBL4513216, “Probing the Open Global Health Chemical Diversity Library for Multistage-Active Starting Points for Next-Generation Antimalarials” (ACS Infect Dis, 2020).

The whole screen tested about 69,000 compounds, of which about 8,600 (12%) showed an effect of 50% or more. The list comes from a sample in which strong results are over-represented; it also holds similar structures and randomly drawn compounds.

This assay concerns Plasmodium berghei. Kind of assay: Screen against P. berghei liver stage (PbLuc), transformed with Luciferase, at 10uM. The conditions noted are these: tested at 10 uM. In kind it is functional, HepG2.
Take `c1ccc(-c2nc3c(c(NCCn4ccnn4)n2)CCNCC3)nc1`: the INHIBITION is given as -3.01%.
Under `CC(c1cccc(-c2ncccc2C#N)c1)N(C)C` (configuration not stated) stands 19.3%; under `CNC(=O)C(C)(C)N1CCC[C@H]1C(=O)NCCN1CCCC1`, -84.9%; under `CC(C)CN1CCS(=O)(=O)[C@@H]2CCN(S(=O)(=O)CC(C)C)CC[C@@H]21`, 2.41%.
Turning to `O=S(=O)(Nc1cnc(N2CCCC2)nc1)c1ccc(C(F)(F)F)cc1`, the INHIBITION is recorded as 37.3%.
Under `O=C(O)c1cc2c(nc1O)CC(c1cccc(Cl)c1)CC2=O` (configuration not stated) stands -23.7%.
As for `CCS(=O)(=O)N1CCCC(n2nnn(-c3ccccc3)c2=O)C1` (configuration not stated), the figure is -8.5455%; as for `O=C(c1cncs1)N1CCCC1c1ccn[nH]1` (configuration not stated), -28.6%.
Take `Cc1cc(C(N)=O)c2c(Br)cccc2n1`: the INHIBITION is 53.2%.
With `Cc1cnn(CC2CCCCN2C(=O)c2ccc3c(c2)nnn3C)c1` (configuration not stated), the INHIBITION came out at -17.8%.
On to `COC[C@H]1CCC[C@H]1Nc1ncnc2c1CCNCC2`, for which the INHIBITION was -6.94%.
`COc1ccc(C(=O)N2CCCC(CNS(C)(=O)=O)C2)cc1F` (configuration not stated): the INHIBITION is 11.6%.
As to `O=C(O)c1cc2c(nc1-c1ccsc1)CCN(C1CCOC1)CC2` (configuration not stated), the INHIBITION worked out at 11.3%.
As for `Cc1c(C(=O)N2CCN(c3ccccn3)CC2)n(C)c2ccc(Cl)cc12`, the figure is 34%; as for `O=C(Cc1ccccn1)N1CCC2(CC1)CC(Oc1ccccn1)CO2` (configuration not stated), 14.2%.
Under `CN(C)c1cc(C(=O)Nc2ccccc2C(=O)NC(C)(C)C)ccn1` stands 7.4%; under `CN1CCCN(C(=O)c2nc3c(n2C)CCN(c2ncccn2)C3)CC1`, 55.6%.
As for `COc1cc(C2SC(C)=Nc3c2c(=O)[nH]n3C2CCCC2)ccc1O` (configuration not stated), the figure is 24.7%.
Turning to `NC1CCCc2c1cnn2-c1cc(F)cc(F)c1` (configuration not stated), the INHIBITION is reported as -19.1%.
Under `Cn1ccnc1CNC(=O)Nc1ccc(OC2CCC2)c(F)c1` stands 18%; under `CC(Oc1ccccc1)C(=O)N1CCCN(Cc2nccn2C)CC1` (configuration not stated), 54.4%; under `CCN1CCN(C2CCN(C(C(N)=O)c3ccccc3)CC2)C1=O` (configuration not stated), 61.1%.
In the case of `COc1ccc(NC(C)C(=O)N2CCN(c3ccccc3)CC2)cn1` (configuration not stated), the INHIBITION came out at 21.6%.
Under `Cc1nc(-c2c(C)noc2C)cc(C2CCN(CC(=O)N(C)C)CC2)n1` stands 13.8%; under `CCNC(=O)N(C)C(c1cccnc1)C(C)C` (configuration not stated), 63.5%.
Under `Cc1nc(CN2CCN3C[C@H](Oc4cncnc4)C[C@H]3C2)cs1` stands 88.3%; under `Cc1noc([C@H]2C[C@@H]3CCN(C(=O)C4CCOCC4)C[C@H]3O2)n1`, 41.5%; under `Cc1nc(C(=O)N(C)CC(F)(F)C(F)(F)F)c2ccccn12`, 3.03%.
As for `CN1CCN(CCNC(=O)c2sccc2C2CC2)CC1`, the figure is 31.6%.
As for `O=C(NCc1cccnc1N1CCCC(O)C1)c1ccsc1` (configuration not stated), the INHIBITION was determined as 74.3%.
Turning to `COc1ccc2nc(C3CC3)cc(C(=O)NCc3ncnn3C)c2c1`, the INHIBITION is given as 10.7%.
`OCCN1CCCCC1c1cc[nH]n1` (configuration not stated): the INHIBITION came to 6.26%.
As for `O=C(C1CCC1)N1CCCC(c2ccnc(Nc3cnccn3)n2)C1` (configuration not stated), the figure is -14.1%.
With `CCc1onc(C)c1C(=O)N1CCC(c2cc3ncccc3cn2)CC1`, the INHIBITION was 17.1%.
As for `Cc1ccc(-c2nc(CN3CCOC(Cn4cccn4)C3)co2)cc1` (configuration not stated), the figure is 49.8%; as for `Cc1nc(CN2CCN(C(=O)CCC(=O)c3ccccc3)CC2)no1`, -36.4%.
Consider `COc1cc(-c2cnnc(NCCCOC(C)C)n2)cc(OC)c1OC`, for which the INHIBITION was 57.9%.
As for `Cn1ccnc1C(NCc1ccc(Br)cc1)c1ccccc1` (configuration not stated), the figure is -32.9%; as for `CN(C(=O)c1cccc(C#N)c1)c1nnc(C2CCOC2)s1` (configuration not stated), 24.45%.
Under `Cc1cc(Cl)ccc1-n1ncc(C(=O)N(C)CCc2ccccn2)c1N` stands 29.3%; under `CC(=O)NCC(=O)N1CCN(Cc2ccncc2)c2ncccc2C1`, 76.5%.
As for `CC(C)CC(=O)N1CCCC1c1ccsc1` (configuration not stated), the figure is -8.66%; as for `O=C1NC2(CCN(C/C=C/c3ccccc3)CC2)CC1c1ccccc1` (configuration not stated), 63.8%.
Turning to `Cc1c(S(=O)(=O)N2CCOCC2)cc2c(C)cc(=O)n3c2c1CCC3`, the INHIBITION was 2.45%.
As for `CCN1Cc2cc(OC)ccc2N(CC(C)(C)O)CCC1=O`, the figure is 17.7%; as for `CC(=O)c1ccc(NCc2cc3n(n2)CCCN(S(C)(=O)=O)C3)nc1`, 50.3%.
Consider `OC1CCCN(CCNc2ncc(Cl)cc2F)C1` (configuration not stated), for which the INHIBITION amounted to 22.1%.
Regarding `COc1ccc(-c2nnc(CN3CCCC3Cn3cncn3)o2)cc1` (configuration not stated), the INHIBITION came out at 45.1%.
As for `COCC(=O)N1C[C@H]2CCCC(OCc3cccnc3)[C@H]2C1` (some centres not stated), the figure is -3.52%; as for `CS(=O)(=O)c1cn[nH]c1C1CCCCN1C(=O)Cc1cccnc1` (configuration not stated), -5.71%.
Under `COc1ccc(C(C)N2CCC(CO)CC2)cc1Cl` (configuration not stated) stands 40.6%; under `CCc1ccc(C(=O)O)cc1S(=O)(=O)Nc1ccc(=O)n(C)c1`, 9.16%; under `O=C(C1CCOC1)N1CCc2ncnc(NC3CCC3)c2CC1` (configuration not stated), 51.3%.
Under `COc1cc(I)c(Cl)cc1C(=O)N(C)CC(C)(C)O` stands 29%; under `O=C(CCc1ccsc1)NC1CCN(c2cccc(F)c2)CC1`, 59.3%; under `CCC(O)CN1CCN(C(=O)c2cccc(CC#N)c2)CC1` (configuration not stated), -12.2%.
For the compound `COc1cccc(SCC(=O)N2CCC(N3CCCC3=O)CC2)c1`, the INHIBITION is recorded as 43.9%.
Under `CN(C)[C@@H]1CCN(C(=O)c2ccsc2)[C@H]1Cc1cnn(C)c1` stands 48.3%; under `Cc1ccc(F)c2c1N(C(=O)c1cn(CC(=O)N(C)C)nn1)CCC2`, -9.21%; under `CC(C)C(=O)N1CCC[C@]2(C(=O)N(C)C)CN(c3ccccn3)C[C@@H]2C1`, -28%.
For `O=c1c(-c2ccnc(NC3CCCCC3)n2)cnc2sc(Cl)cn12`, the INHIBITION is on record as 29.3%.
For `O=C(C1CCOC1)N1CCC2(CC1)Cc1ccccc1CNC2=O` (configuration not stated), the INHIBITION worked out at 2.26%.
Under `N#Cc1cccc(CNCCC(=O)N2CCc3sccc3C2)c1` stands 68.3%.
Under `CN(Cc1ccccn1)C1CCC[C@@H]2CN(CC3CC3)C[C@H]12` (some centres not stated) stands 22.2%; under `CS(=O)(=O)N1Cc2cnn(CC3CC3)c2C(COCC2CC2)C1` (configuration not stated), 53.4%.
As for `O=C(c1coc(COc2ccccc2F)n1)N1CCC[C@H]1CO`, the figure is 2.611%.
Regarding `CC(C)Oc1cc(N2CCN(Cc3ccsc3)C(CCO)C2)nc(N)n1` (configuration not stated), the INHIBITION was found to be 49.4%.
As for `Nc1nnc(C2CC(=O)N(c3ccccc3)C2)s1` (configuration not stated), the figure is 44.9%; as for `Cc1ccc(C(N)c2cccc(S(C)(=O)=O)c2)c(C)c1` (configuration not stated), -24.2%; as for `O=C(NCc1nncn1-c1ccccc1)C1CC1`, -21.8%.
Under `COc1ccc(OCc2cc(C(=O)N3CCCCO3)n[nH]2)c(Cl)c1` stands -9.42%; under `CN(Cc1ccccc1)CC1(O)CCCN(Cc2ccc(F)cc2)C1=O` (configuration not stated), 31.1%.
As for `CCC[C@H]1CN(C(=O)CCn2ccccc2=O)C[C@@H]1NS(C)(=O)=O`, the figure is -7.98%; as for `Cc1ccc2c(c1)CN(CC(=O)NCCc1ccc(F)cc1)CC(C)O2` (configuration not stated), -46.4%.
Regarding `O=C(c1cnc(NCC2CCCO2)c(Cl)c1)N1CCCCC1` (configuration not stated), the INHIBITION is listed as 32.2%.
Under `O=C(NCCOc1ccc(C(F)(F)F)cn1)c1ccoc1` stands 57.5%.
As for `c1ccc(-c2nnc3sc(CCN4CCCC4)nn23)cc1`, the figure is 54.3%.
Consider `Cc1cc(C(F)(F)F)nn1C(C)C(=O)Nc1ccc(Cl)cn1` (configuration not stated), for which the INHIBITION was 47.4%.
As for `C1CC(N2C[C@@H]3COC[C@]3(COCC3CCOCC3)C2)C1`, the INHIBITION came out at 55.7%.
Consider `CC1c2ncc(Cn3cncn3)n2CCN1C(=O)c1ccsc1` (configuration not stated), for which the INHIBITION stood at 52%.
`COc1ccc(OC)c(C2CCN(C3CCN(C(C)=O)CC3)C2)c1` (configuration not stated): the INHIBITION was determined as 27.7%.
`CSc1ccc(NC(=O)Cn2cc(NC(C)=O)cn2)cc1`: the INHIBITION came out at 33.7%.
Consider `Cc1csc(CN2C[C@H](NC(=O)C3CCOCC3)[C@@H](C(C)C)C2)n1`, for which the INHIBITION turned out to be 42.5%.
Under `CC(C)(C)n1ncc2c1NC(=O)CC2c1ccc(C(=O)O)cc1` (configuration not stated) stands -12.2%; under `O=C1CN(C(=O)C2CN(c3cccc(F)c3)CCO2)CCN1` (configuration not stated), 13.35%; under `CCOCCNC(=O)c1cccc(Cn2nc(C)cc2C)c1`, -89.3%.
Under `O=C(NCCCn1cccn1)C1(c2ccccc2)CCOCC1` stands 16.8%.
As for `CN(C)[C@@H]1CN(C(=O)c2ccc3ccccc3n2)C[C@H]1O`, the figure is 14.7%.
For `CC(C)c1noc(CN2CCCC2c2noc(C(C)C)n2)n1` (configuration not stated), the INHIBITION is 29.2%.
In the case of `COc1cccc(-c2nc3c([nH]2)CC(C)(C)CNC3=O)c1OC`, the INHIBITION was 30.7%.
Under `CCc1cc(CN(C)Cc2nc(-c3ccc(OC)cc3F)oc2C)on1` stands 39.9%; under `Cc1cc(C)c(CNC(=O)NCC(O)c2ccc(Cl)cc2)c(=O)[nH]1` (configuration not stated), 29.2%.
Under `COCCCNC(=O)Cc1cc(-c2ccc3c(c2)OCO3)on1` stands 65.7%; under `CCN(C)CC1CCN(c2ncc(Br)cn2)C1` (configuration not stated), 26%.
As for `CNc1cc(N2CCCC2CNCc2csc(C(C)C)n2)ncn1` (configuration not stated), the figure is 46.2%; as for `CC(=O)N1CCCN(C(=O)CN(C)c2ccc(Cl)cn2)CC1`, 22.8%; as for `COc1cc(N2C[C@H]3CCC[C@@H](CN4CCCC4)[C@H]3C2)ncn1`, 76.5%.
With `CN(C)[C@H]1CCCCN(C(=O)CCc2csc(N)n2)C1`, the INHIBITION is given as 16.8%.
Under `C=C(C)Cn1nnc(C2(NC(=O)c3ccccc3)CCCC2)n1` stands 71.2%; under `O=c1[nH]c(NC2CCCC2)nc2nccc(-c3ccco3)c12`, -37.9%; under `Cc1noc([C@@H]2C[C@@H]3CCN(CC4CCOCC4)C[C@H]3O2)n1`, -23.4%.
Under `CC(C)CN1CCn2nc(CNc3ncnc4[nH]cnc34)cc2C1` stands 33%.
